Assay results as given in the supplement of paper PMC3545927.
The list shows a part of the results. The hit rate among all sequences tested is not known here.

Target: furin, P09958
Test: furin cleavage Z-score vs untreated control; higher = more cleavage, active = 3.5 or more, inactive = 1 or less, 8 variable residues between constant flanks
Method in brief: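 Sequencing of released DNA, tagged with adapters by PCR, gave read counts used as abundance. That DNA was freed when purified furin cut N-terminally bead-bound 8-mer peptides fused to a cDNA oligonucleotide, in 0.01 ml reactions at 1:10 enzyme:substrate in 50 mM HEPES pH 7.5 with CaCl2 and NaCl, lasting 7.5, 15 or 30 min. The cleavage Z-score was the lowess-adjusted log count versus furin-free reactions, scaled by median absolute deviation.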

Chain of furin, P09958 (P09958 whole entry): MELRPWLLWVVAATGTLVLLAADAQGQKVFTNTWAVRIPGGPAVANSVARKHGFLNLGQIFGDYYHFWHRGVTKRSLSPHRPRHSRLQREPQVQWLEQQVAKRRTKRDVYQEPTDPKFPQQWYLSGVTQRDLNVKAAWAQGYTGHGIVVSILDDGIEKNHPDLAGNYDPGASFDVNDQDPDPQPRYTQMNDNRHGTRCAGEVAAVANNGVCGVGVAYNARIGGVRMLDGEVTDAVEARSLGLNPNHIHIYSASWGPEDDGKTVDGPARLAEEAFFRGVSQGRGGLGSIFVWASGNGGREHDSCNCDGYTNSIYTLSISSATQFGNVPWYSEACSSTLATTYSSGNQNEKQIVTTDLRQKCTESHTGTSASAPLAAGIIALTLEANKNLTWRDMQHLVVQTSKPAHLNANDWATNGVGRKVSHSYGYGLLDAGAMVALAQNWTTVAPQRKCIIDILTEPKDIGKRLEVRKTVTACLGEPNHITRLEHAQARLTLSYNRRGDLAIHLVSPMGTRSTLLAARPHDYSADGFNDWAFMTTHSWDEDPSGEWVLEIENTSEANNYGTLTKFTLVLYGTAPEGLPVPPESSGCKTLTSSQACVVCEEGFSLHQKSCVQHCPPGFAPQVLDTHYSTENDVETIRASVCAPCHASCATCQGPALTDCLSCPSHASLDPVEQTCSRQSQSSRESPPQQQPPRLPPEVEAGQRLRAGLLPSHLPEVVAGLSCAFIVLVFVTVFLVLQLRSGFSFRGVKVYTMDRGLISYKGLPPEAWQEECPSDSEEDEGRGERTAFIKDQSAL

Sequence	furin cleavage Z-score (7.5 min)	furin cleavage Z-score (15 min)	furin cleavage Z-score (30 min)
CAYNPPLVETAGNASASA [HC1307]	-1.06 (inactive)	-1.13 (inactive)	-1.23 (inactive)
CADVEVVTSTAGNASASA [HC2290]	1.98	0.479 (inactive)	0.627 (inactive)
CAYSGGDIYHAGNASASA [HC1648]	-0.433 (inactive)	-0.656 (inactive)	-0.39 (inactive)
CAMHTRCHCGAGNASASA [HC1173]	-0.571 (inactive)	-2.41 (inactive)	-1.42 (inactive)
CATRTIASPKAGNASASA [HC704]	1.03	0.625 (inactive)	-0.793 (inactive)
CAWRVDGIMHAGNASASA [HC1170]	1.37	0.67 (inactive)	0.743 (inactive)
CAPPPKSPPVAGNASASA [HC1319]	-0.03 (inactive)	-0.325 (inactive)	0.671 (inactive)
CAPPPRKKRTAGNASASA [HC1323]	12.7 (active)	14.5 (active)	10.1 (active)
CAELGDDGRTAGNASASA [FS-1627]	-0.885 (inactive)	-0.821 (inactive)	-0.581 (inactive)
CAELLRKKRTAGNASASA [FS-991]	5.51 (active)	6.85 (active)	6.38 (active)
CAILSRAKRPAGNASASA [FS-252]	0.222 (inactive)	-1.38 (inactive)	0.306 (inactive)
CAIRSGKKRTAGNASASA [FS-669]	-1.71 (inactive)	-0.504 (inactive)	-0.845 (inactive)
CAQLLRKKRPAGNASASA [FS-479]	2.18	1.54	4.39 (active)
CAAAQTFLATAGNASASA [HC693]	-1.34 (inactive)	-1.47 (inactive)	-1.85 (inactive)
CACTPCSAHLAGNASASA [HC2480]	2.02	1.15	0.414 (inactive)
CAHYPCTINYAGNASASA [HC469]	-0.918 (inactive)	-0.579 (inactive)	0.122 (inactive)
CAMEECSGHLAGNASASA [HC1736]	-0.517 (inactive)	-0.79 (inactive)	1.12
CAVWCCSMSYAGNASASA [HC2008]	1.84	-0.334 (inactive)	1.13
CASPQRRRRQAGNASASA [FS-1415]	7.36 (active)	8.25 (active)	6.4 (active)
CAEQRRRRRQAGNASASA [FS-234]	8.68 (active)	6.63 (active)	6.29 (active)
CACLRRRRRQAGNASASA [FS-1623]	8.28 (active)	7.74 (active)	5.47 (active)

Sequence	furin cleavage Z-score (7.5 min)	furin cleavage Z-score (15 min)	furin cleavage Z-score (30 min)
CAIGGRFDRQAGNASASA [FS-1012]	-1.34 (inactive)	2.43	1.03
CANMWRCPRQAGNASASA [FS-181]	1.61	-1.4 (inactive)	-1.2 (inactive)
CARLRKCVEQAGNASASA [FS-1860]	-0.549 (inactive)	0.53 (inactive)	1.14
CAIFRRRPRQAGNASASA [FS-801]	5.14 (active)	4.22 (active)	2.76
CAGREERRRQAGNASASA [FS-787]	-0.438 (inactive)	-0.529 (inactive)	0.464 (inactive)
CASTPCSAELAGNASASA [HC2552]	-0.156 (inactive)	0.767 (inactive)	0.789 (inactive)
CAGLEVVTSTAGNASASA [HC2276]	1.36	-0.694 (inactive)	-0.958 (inactive)
CASILGIGTVAGNASASA [HC823]	-0.809 (inactive)	0.141 (inactive)	-0.562 (inactive)
CAAYAQQTRGAGNASASA [HC676]	0.0125 (inactive)	0.047 (inactive)	1.9
CAKAVDFIPVAGNASASA [HC756]	-0.823 (inactive)	-0.464 (inactive)	-0.656 (inactive)
CATPQRLRRQAGNASASA [FS-570]	7.8 (active)	8.92 (active)	4.33 (active)
CATPGLPVCQAGNASASA [HC933]	0.0348 (inactive)	-0.269 (inactive)	0.151 (inactive)
CAEVVTSTWFAGNASASA [HC2247]	-0.0997 (inactive)	1.76	0.942 (inactive)
CARFLRHTGRAGNASASA [FS-1701]	2.28	1.08	0.702 (inactive)
CAIFLRLKRRAGNASASA [FS-800]	3.63 (active)	3.18	3.43
CAAMRRLKRRAGNASASA [FS-1304]	8.73 (active)	7.83 (active)	8.17 (active)
CAREQRERRRAGNASASA [FS-1155]	0.997 (inactive)	2.01	2.01
CALRRRLKRRAGNASASA [FS-361]	7.56 (active)	7.31 (active)	5.73 (active)
CAETRRERRRAGNASASA [FS-1121]	3.87 (active)	4.13 (active)	4.7 (active)
CASDVVCCSMAGNASASA [HC2117]	1.61	-1.16 (inactive)	0.074 (inactive)
CAMEEGSQHLAGNASASA [HC2]	-0.0457 (inactive)	-0.462 (inactive)	1.87
